Screening results as filed in PubChem BioAssay.
Shown are actives, neighbours in structure and some others; about 3% of the full set was active somewhere.
Efa HMGR inh = E. faecalis class II HMG-CoA reductase inhibition; AID 1066; inhibition, % at 10 µM; 190,000 tested, 0.41% active; purified E. faecalis HMGR, NADPH absorbance 340 nm kinetic;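 active = inhibition above a set limit, the median over all tested compounds plus 3 SD, cut at about 9.5% in these data; inconclusive = no clear call, values can overlap the other calls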;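 note: enzyme runs in reverse so mevalonate oxidation gives rising NADPH absorbance; 0% = complete reaction with DMSO and 100% = background rate lacking mevalonate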
m-calpain inh = inhibitors of pig calpain II; purified calpain II, fluorogenic peptide substrate, 30 min; inhibition, % at 16 µM; 220,000 tested, 0.37% active;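 active = inhibition above about 50%, limit read from the data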
TNF necrop inh = inhibitors of TNF-alpha induced necroptosis in Jurkat FADD-/- cells; 220,000 tested, 0.068% active; activation (protection from cell death), % at 10 µM; Jurkat FADD-/- TNF necroptosis rescue, ATP luminescence, 24 h; 0 = TNF only, 100 = no-TNF cells;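 active = activation, meaning protection from cell death, of at least 50% relative to plate controls; inactive = activation below 50%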;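 note: necroptosis triggered by 40 ng/mL TNF-alpha added together with compound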
zVAD death inh = blocks zVAD induced death of L929 cells; L929 zVAD necroptosis rescue, ATP luminescence, 24 h; with zVAD 60 µM; viability rescue, % at 10 µM; 220,000 tested, 0.38% active;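 active = activation, scaled between plate controls, above about 75%, limit read from the data; inactive = activation under that limit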;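 note: 0% = zVAD with DMSO and 100% = DMSO alone without zVAD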
14-3-3 Bad inh = disrupts binding of bovine 14-3-3 zeta to phospho-Bad peptide. P63103. TR-FRET 14-3-3zeta/Dy647-pBad peptide displacement, 1 h. inhibition, % at 21.7 µM. 220,000 tested, 0.71% active. AID 781;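 active = inhibition above about 70%, limit read from the data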;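 note: 0% = full 14-3-3 plus peptide FRET controls and 100% = background without 14-3-3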
Target sequence (P63103 whole entry, looked up): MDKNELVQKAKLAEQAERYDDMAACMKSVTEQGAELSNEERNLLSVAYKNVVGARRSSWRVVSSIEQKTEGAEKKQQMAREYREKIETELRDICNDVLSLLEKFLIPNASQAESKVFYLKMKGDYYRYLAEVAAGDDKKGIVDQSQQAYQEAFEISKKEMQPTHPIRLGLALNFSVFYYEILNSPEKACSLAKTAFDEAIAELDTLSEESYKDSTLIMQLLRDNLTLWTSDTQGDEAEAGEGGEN
ROMK mod = modulators of human ROMK potassium channel. 130,000 tested, 2% active. AID 1918. Tet-inducible ROMK, thallium flux fluorescence; actives lie on both sides. P48048. B-score at 10 µM;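 active = signal ratio slope over the read window, or its plate-corrected B-score, at least 3 SD from the plate mean, either direction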;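 note: B-score of the F/F0 ratio slope over 7 to 12 s after thallium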
ROMK retest = human ROMK channel modulation, retest confirmation | normalized thallium flux (F/F0 slope) at 10 µM | 3,000 tested, 54% active | ROMK thallium flux, fluorescence ratio; hits give low values | shares compounds with ROMK mod;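 active = Flux at 10 µM at least 3 SD below or above vehicle control mean in one or both replicates; inconclusive = no clear call, values can overlap the other calls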
Active calls of the source: *; ? = inconclusive; / = no result shown; ! = not active in a repeat.

SMILES | Efa HMGR inh | m-calpain inh | TNF necrop inh | zVAD death inh | 14-3-3 Bad inh | ROMK mod | ROMK retest
CCN(c1ccccc1)S(=O)(=O)c1ccc(N)c(OC)c1 | 1 | 3 | -13 | -1 | -9 | 3.5* | 0.081
Cc1ccc(-c2cc(C(=O)OCn3nnc4ccccc4c3=O)c3ccccc3n2)cc1 | -5 | -54 | 1 | / | -7 | 1.8 | /
COc1ccc(OC)c(N(CC(=O)Nc2ccc3c(c2)OCO3)S(=O)(=O)c2ccccc2)c1 | -3 | -19 | -2 | 0 | 14 | -2.8* | 0.075
Cc1cc(C)cc(NC(=O)CCn2cnc3cc(C)c(C)cc32)c1 | -2 | 16 | 2 | 5 | 12 | 0.0024 | /
O=C(CCCN1C(=O)C2CCCCN2C1=O)N1CCN(c2ccc([N+](=O)[O-])cc2)CC1 (centres undefined) | 3 | 35 | -3 | 0 | -5 | 0.17 | /
Cc1nn(-c2ccccc2)c(Cl)c1/C=C(\C#N)C(=O)NC(C)C | 0 | -5 | 3 | 1 | -9 | / | 0.038*
COc1cc(CN2CCc3ccccc3C2)ccc1O | / | -15 | -32 | 61 | 16 | / | /
N#C/C(=C\c1ccccc1)C(=O)Nc1cc(S(=O)(=O)N2CCOCC2)ccc1N1CCCC1 | -5 | -39 | 0 | 0 | -2 | / | 0.056*
C1=C(c2ccccc2)Nc2ccccc2N=C1c1ccccc1 | -4 | 26 | 1 | 0 | 6 | / | /
COc1ccc(Oc2ccccc2/C=C/C(=O)O)cc1 | -2 | -15 | -4 | 0 | 2 | / | /
COc1ccccc1C1CCCN1Cc1nc(-c2cc3c(cc2Cl)OCO3)oc1C (centres undefined) | -1 | 32 | 3 | -3 | 5 | -0.71 | /
N#C/C(C(N)=O)=C1/CCc2ccccc2N1 | 3 | -13 | 11 | 67 | -10 | 4.7* | 0.088
CSC1=NC(C(Cl)(Cl)Cl)N=C(c2ccc(C)cc2)N1 (centres undefined) | 0 | -3 | -6 | -1 | -3 | 2.7* | 0.1*
COc1cccc(/C=C2\SC(=S)N(N3C(=O)CCCC3=O)C2=O)c1 | -4 | -1 | -2 | 0 | -5 | -2.7* | 0.049*
Cc1c([N+](=O)[O-])c([N+](=O)[O-])nn1CC(=O)N1CCCCC1 | -5 | -9 | 1 | -1 | -22 | -0.62 | /
CCc1oc2ccccc2c1C(=O)c1cc(Br)c(O)c(Br)c1 | -1 | 55*! | 2 | 4 | 8 | 4.6* | 0.15*
CCCCOc1ccc(C(=O)NC)cc1 | -3 | -18 | -1 | 0 | 1 | 1.3 | /
N#Cc1c(NCCN)nc(-c2ccccc2)c2c1CCCC2 | -3 | 6 | -3 | -4 | 14 | -4* | 0.05*
O=C(C1CCN(CC2CC=CCC2)CC1)N(CCc1ccccc1)Cc1ccccc1 (centres undefined) | 1 | 5 | 0 | 0 | 17 | -2.8* | 0.064*
CCCCNC(=O)C(=O)NC(C)CCc1ccccc1 (centres undefined) | -4 | 4 | -2 | 0 | -7 | 0.056 | /
CNc1ccccc1C(=O)OCC(C)=O | -2 | -371 | 1 | 9 | -7 | 0.05 | /
CCOc1cccc(NC(=O)/C(C#N)=C\c2cccnc2)c1 | -4 | 0 | 1 | 0 | -2 | -3.3* | 0.047*
O=C(O)COc1ccccc1/C=N/NC(=O)CN1CCN(S(=O)(=O)c2ccc(Br)cc2)CC1 | / | 2 | 1 | 0 | 1 | 1.4 | /
COc1ccccc1NC(=O)/C(C#N)=C/c1c(C)nn(-c2ccc(F)cc2)c1Cl | -9 | -42 | 2 | 0 | 6 | / | /
COc1ccc(Cn2nnnc2C(c2ccc(C)cc2)N2CCN(C3CCCC3)CC2)cc1 (centres undefined) | -2 | -46 | -5 | 0 | -9 | / | 0.053*
NC(=O)CCCc1nc(-c2ccccc2Cl)no1 | 4 | -34 | -1 | 0 | -10 | / | /
O=C(O)c1cccc(N/N=C/c2ccc(F)c(F)c2)c1 | -13 | 2 | 1 | 1 | 1 | 1.6 | /
COc1ccc(Cl)cc1C(=O)Nc1cccc(-c2ccc3nncn3n2)c1 | -2 | 30 | -2 | 3 | 17 | 0.11 | /
COc1ccc(CNc2nc3ccccc3n2Cc2ccccc2)cc1OC | -7 | -2 | -5 | 0 | 4 | / | /
COc1cccc(N2CCN(c3c(C#N)c(C(F)(F)F)nn3C)CC2)c1 | -3 | 19 | -2 | 0 | -5 | -4.1* | 0.06*
